# Laboratory results from PMC12670160, “A drug-repurposing screen of FDA- and EMA-approved drugs identifies two NF-κB inhibitors active against eumycetoma” (Journal of Antimicrobial Chemotherapy, 2025).
# Where a name gives a salt, the structure may show the parent alone. The whole screen tested about 5,300 compounds, of which about 130 (2.5%) showed an effect of 50% or more. Only a selection was taken, and strong results are over-represented in it overall.
# System: M. mycetomatis strain mm55
# Details: primary screen, metabolic activity vs growth control; 96 h, 2 µM; inhibitor
row,Structure (SMILES),% viability [%]
1,"CC(CNC1CCCCC1)OC(=O)c1ccccc1 (stereo not drawn) [ONC0002941, hexylcaine]",55.94
2,"NS(=O)(=O)Nc1ncnc(OCCOc2ncc(Br)cn2)c1-c1ccc(Br)cc1 [ONC0002096, aprocitentan]",65.83
3,"Nc1ncnc2c1ncn2[C@H]1O[C@@H](C(=O)N2CCN(CC(=O)Nc3cccc4c3CNC4=O)CC2)[C@H](O)[C@@H]1O [ONC0001619, eb47]",55.83
4,"c1ccc(-c2ccc(CNc3nc(-c4ccccn4)nnc3-c3ccccc3)cc2)cc1 [ONC0001674, ml228]",2.835
5,"C[N+]1([O-])C2CCC1CC(OC(=O)C(CO)c1ccccc1)C2 (stereo not drawn) [ONC0004212, atropine oxide]",82.92
6,"Cc1cc(C)c(NC(=O)N(Cc2ccc3c(c2)Cc2ccccc2-3)C2CCCCCC2)c(C)c1 [ONC0000194, ym750]",45.17
7,"C[N+]1(C)CCC(OC(=O)C(c2ccccc2)c2ccccc2)CC1 [ONC0003592, 4damp]",92.53
8,OCCCNc1cc(-c2ccnc(Nc3cccc(Cl)c3)n2)ccn1 [cgp60474],9.09
9,"CCOC(=O)C1=C[C@]2(CC)CCCN3CCc4c(n1c1ccccc41)[C@@H]32 [ONC0002865, vinpocetine]",109.8
10,"CC(C)=CCC[C@](C)(O[C@@H]1O[C@H](CO)[C@@H](O)[C@H](O)[C@H]1O)[C@H]1CC[C@]2(C)[C@@H]1[C@H](O)C[C@@H]1[C@@]3(C)CC[C@H](O)C(C)(C)[C@@H]3CC[C@]12C [ONC0002211, ginsenoside ck]",95.28
11,"O=c1ccc2c(OCCCCOc3ccccc3)c3ccoc3cc2o1 [ONC0000770, pap1]",62.21
12,"C[C@]12C=CC(=O)C=C1CCC1C2[C@@H](O)C[C@@]2(C)C1CC[C@]2(O)C(=O)COC(=O)CCC(=O)O (stereo partly drawn) [ONC0004028, prednisolone hemisuccinate]",62.59
13,"CCCCCCCCCC(=O)OCCN1CCN(CCCN2c3ccccc3Sc3ccc(C(F)(F)F)cc32)CC1 [ONC0003289, fluphenazine decanoate]",48.22
14,"NCC(=O)CCC(=O)O [ONC0004291, aminolevulinic acid hydrochloride]",48.43
15,"OCCN1CCN(CCCN2c3ccccc3Sc3ccc(C(F)(F)F)cc32)CC1 [ONC0003193, fluphenazine hydrochloride]",105.7
16,"C/C(O)=C(\C#N)C(=O)Nc1ccc(C(F)(F)F)cc1 [ONC0000878, teriflunomide]",64.9
17,"CN1CC[C@@]2(C)c3cc(O)ccc3N(C)[C@@H]12 [ONC0002771, eseroline]",104.2
18,"NC[C@@H]1O[C@H](O[C@H]2[C@@H](O)[C@H](O[C@@H]3[C@@H](O)[C@H](N)C[C@H](N)[C@H]3O[C@H]3O[C@H](CO)[C@@H](O)[C@H](O)[C@H]3N)O[C@@H]2CO)[C@H](N)[C@@H](O)[C@@H]1O [ONC0005310, paromomycin]",134.8
19,"CCc1cc(-c2n[nH]c(C)c2-c2ccc3c(c2)OCCO3)c(O)cc1O [ONC0003616, cct018159]",49.48
20,"COc1ccc(/C=C/CCCCOc2ccc(C(=O)c3cccc(C(=O)O)c3)cc2CCC(=O)O)cc1 [ONC0003815, ly223982]",21.75

row,Structure (SMILES),% viability [%]
1,"CC[C@@H]1C(=O)N(C)c2cnc(Nc3ccc(C(=O)N[C@H]4CC[C@H](N5CCN(CC6CC6)CC5)CC4)cc3OC)nc2N1C(C)C [ONC0005061, bi6727 volasertib]",89.64
2,"CCOc1nc2cccc(C(=O)OC(C)OC(=O)OC3CCCCC3)c2n1Cc1ccc(-c2ccccc2-c2nnn[nH]2)cc1 (stereo not drawn) [ONC0004302, candesartan cilextil]",98.1
3,"Cl.O=C(c1ccc(-c2ccc(Cl)cc2)o1)N(Cc1ccccn1)c1ccc(N2CCNCC2)cc1 [ONC0002178, mk2in1 hydrochloride]",65.24
4,"C[C@H](Nc1ncnc2[nH]cnc12)c1cc2cccc(Cl)c2c(=O)n1-c1ccccc1 [ONC0004561, duvelisib ipi145 ink1197]",69.33
5,"Nc1nccc(/C=C/c2ccccc2)n1 [ONC0001621, tcn238]",73.65
6,"CN1CCN(C(=O)C2C(C(=O)O)[C@@H]3CC[C@H]2O3)CC1 (stereo partly drawn) [ONC0001871, lb100]",109.3
7,"CC[C@@H]1C(=O)N(C)c2cnc(Nc3ccc(C(=O)NC4CCN(C)CC4)cc3OC)nc2N1C1CCCC1 [ONC0004589, bi 2536]",63.71
8,"CN1CCN(C(=O)c2nc3cc(Cl)ccc3[nH]2)CC1 [ONC0003559, jnj10191584]",96.39
9,"CO[C@H](C(=O)[C@@H](O)[C@@H](C)O)[C@@H]1Cc2cc3cc(O[C@H]4C[C@@H](O[C@H]5C[C@@H](O)[C@H](O)[C@@H](C)O5)[C@@H](O)[C@@H](C)O4)c(C)c(O)c3c(O)c2C(=O)[C@H]1O[C@H]1C[C@@H](O[C@H]2C[C@@H](O[C@H]3C[C@](C)(O)[C@H](O)[C@@H](C)O3)[C@H](O)[C@@H](C)O2)[C@H](O)[C@@H](C)O1 [ONC0003516, plicamycin mithramycin]",50.92
10,"O=C(c1ccc(Cl)cc1)N(Cc1ccccc1)C1CCCCC1 [ONC0001245, fpszm1]",58.23
11,"Clc1cccc(Cl)c1N=C1NCCN1 [ONC0004193, clonidine hydrochloride]",96.49
12,"CC1=C(C(=O)O)N2C(=O)[C@@H](NC(=O)[C@H](N)C3=CCC=CC3)C2SC1 (stereo partly drawn) [ONC0000708, cephradine]",86.49
13,"COCCn1c2c([n+](Cc3cnccn3)c1C)C(=O)c1ccccc1C2=O [ONC0001046, ym155]",83.36
14,"CN1CCN(C(=O)CN[C@@H]2C[C@H]2c2ccc(OCc3ccccc3)cc2)CC1 [ONC0000424, rn1]",85.6
15,"CN1CCN(CCCN2c3ccccc3Sc3ccc(C(F)(F)F)cc32)CC1 [ONC0003239, trifluoperazine hydrochloride]",119.8
16,"CC12CCC(C(Br)C1=O)C2(C)C (stereo not drawn) [ONC0003727, 3bromocamphor]",127.8
17,"O=c1[nH]c(=O)n([C@H]2C[C@H](O)[C@@H](CO)O2)cc1Br [ONC0001774, 5brdu]",105.2
18,"C[C@]12CC[C@@H]3c4ccc(O)cc4CC[C@H]3[C@@H]1CC[C@@H]2OC(=O)CCC1CCCC1 [ONC0000738, estradiol cypionate]",84.11
19,"CC1(C)Oc2ccc(C#N)cc2[C@H](N(Cc2ncc[nH]2)c2ccc(Cl)cc2)[C@H]1O [ONC0001872, bms191095]",47.09
20,"CC(=O)NC1[C@@H](O)OC(CO)[C@@H](O)[C@H]1O (stereo partly drawn) [ONC0002960, nacetylmannosamine]",104.5

row,Structure (SMILES),% viability [%]
1,"CC[C@@]1(O)C(=O)OCc2c1cc1n(c2=O)Cc2c-1nc1cc(F)c(C)c3c1c2[C@@H](N)CC3.CS(=O)(=O)O [ONC0003668, exatecan mesylate]",59.4
2,"O=C1c2c(O)cccc2[C@H]([C@@H]2O[C@H](CO)[C@@H](O)[C@H](O)[C@H]2O)c2cc(CO)cc(O)c21 [ONC0002367, aloin]",94.66
3,"O=C(O)Cc1ccc(OCCNC[C@H](O)c2ccccc2)cc1 [ONC0001068, zd2079]",36.58
4,"On1ncc(C2CCNCC2)c1-c1cccc(-c2ccccc2)c1 [ONC0002501, php501 trifluoroacetate]",45.31
5,"O=CN1CCC(C(=O)NCCN2CCC(=C3c4ccccc4C=Cc4ccccc43)CC2)CC1 [ONC0001856, at1015]",84.57
6,"CCCC(=O)Nc1ccc(OCC(O)CNC(C)C)c(C(C)=O)c1 (stereo not drawn) [ONC0003369, acebutolol hydrochloride]",44.26
7,"COc1ccc2c(NC(=O)Nc3cccc(C(F)(F)F)n3)ccnc2c1 [ONC0002529, a1070722]",76.76
8,"Cc1cc(O)c(-c2ccc([C@@H](C)CN)cc2)c2c1[nH]c(=O)c1sccc12 [ONC0001173, ots514]",81.93
9,"Oc1c(I)cc(I)c2cccnc12 [ONC0000463, iodoquinol]",67.55
10,"CCNC(=O)[C@@H]1CCCN1C(=O)[C@H](CCCNC(=N)N)NC(=O)[C@H](CC(C)C)NC(=O)[C@@H](C)NC(=O)[C@H](Cc1ccc(O)cc1)NC(=O)[C@H](CO)NC(=O)[C@H](Cc1c[nH]c2ccccc12)NC(=O)[C@H](Cc1c[nH]cn1)NC(=O)[C@@H]1CCC(=O)N1 [ONC0002202, alarelin acetate]",212.3
11,"CO[C@H]1CC[C@H](N(c2cc(C3=CCCCC3)sc2C(=O)O)C(=O)[C@H]2CC[C@H](C)CC2)CC1 [ONC0000943, vch916]",78.62
12,"O=C(CC1CC(c2ccc(F)cc2F)=NO1)N1CCOCC1 (stereo not drawn) [ONC0000237, cpsi1306]",89.07
13,"O=C(O)CCC(=O)O [ONC0003714, succinic acid]",98.68
14,"CC(C)N[C@@H]1CCn2c(=O)[nH]c3cccc(c32)[C@H]1O [ONC0001941, zilpaterolhcl]",67.69
15,"O=C(O)/C=C/c1c[nH]cn1 [ONC0003737, cisurocanicacid]",146.4
16,"CCCCn1c(-c2ccccc2)nc(-c2ccccc2)c1CN(Cc1ccc2c(c1)OCO2)Cc1ccc2c(c1)OCO2 [ONC0002511, ndt9513727]",38.93
17,"CCCCCCCCc1ccc(CCC(N)(CO)CO)cc1 [ONC0005159, fingolimod fty720 hcl]",130.1
18,"CC(C)=CCC/C(C)=C/CC/C(C)=C/CCC(O)OC/C=C(\C)CCC=C(C)C (stereo not drawn) [ONC0000430, geranylfarnesylacetate gefarnate]",66.04
19,O=C(O)COc1ccc(OCCNC[C@H](O)COc2ccccc2)cc1 [ONC0002275],78.74
20,"C[C@@]1(O)[C@H](O)[C@@H](CO)O[C@H]1n1cnc2c(=O)[nH]c(N)nc21 [ONC0005603, 2cmethylguanosine]",96.86
